PubChem BioAssay (NCI)
The panel holds about 83,000 compounds, 20% with a hit somewhere; the sample as a whole holds those more often.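 Plates (96-well) were seeded with cells, treated with compound at one concentration, and incubated for 48 hours before percent growth was determined.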 Values without a mark were called inactive. The source made the active and inactive calls. The calls were made as follows: active = growth percent below 10; inactive = the rest.

Tested on: M14 melanoma
Test: NCI-60 one-dose screen, 48 h (100 = growth as untreated, 0 = no growth, -100 = all killed)
Details: 10 µM unless noted

Row | SMILES | growth
1 | O=C(Nc1ccccc1)Nc1ncnc2c1ncn2-c1ccc(Cl)cc1 | 98.9%
2 | CC(C)c1ccc(C(=O)Nc2nc3ccc(O)c(CN(C)C)c3s2)cc1 | 26.8%
3 | Cc1ccc(Nn2c(SCC(=O)Nc3nc(-c4ccccc4)cs3)nc(C)c2C)cc1 | 77%
4 | N#CC(C#N)N=Nc1ccc(Br)cc1 | 42.9%
5 | CCN1C(=S)N(c2ccccc2)C2C1NN=c1s/c(=C3\C(=O)N(C(C)C)c4ccccc43)c(=O)n12 (centres undefined) | 81.8%
6 | CSc1nc2ccccc2cc1/C=[N+](\[O-])c1ccccc1 | 27.6%
7 | CN1CCN(c2cc(Nc3cc(C4CC4)[nH]n3)nc(Nc3ccc(CC(=O)NCc4cccc(F)c4)cc3)n2)CC1 | 23.7%
8 | C=CCN=c1sc2c(n1NC(=O)c1cc3ccc1CCc1ccc(cc1)CC3)C(=O)c1ccccc1C2=O | -93.9% (active)
9 | Cn1cc(-c2csc(-c3cn(C(=O)OC(C)(C)C)c4ccc(Br)cc34)n2)c2ccnc(Cl)c21 | 88.2%
10 | CSc1oc(C)nc1[P+](c1ccccc1)(c1ccccc1)c1ccccc1 | 74.9%
11 | C=C1C(=O)O[C@H]2[C@H]1CC/C(Cn1cc(-c3ccccc3)nn1)=C\CC[C@@]1(C)O[C@@H]21 | -59% (active)
12 | O=S(=O)(c1ccccc1)n1cc2c(c1)-c1nc(Nc3ncccn3)sc1CC2 | 45.8%
13 | Cc1[nH]c(C(=O)Nc2ccccc2OC2CCNCC2)c(Cl)c1Cl | -51.6% (active)
14 | COc1ccc(-c2cc(-c3ccc(Cl)cc3)c(C#N)c(=O)n2Cc2ccc(C(=O)Nc3ccccc3N)cc2)cc1 | 81.5%
15 | O=C(CN1CCCCC1)Nc1nc(-c2cc3ccccc3oc2=O)cs1 | 107%
16 | Oc1ccc(Cl)cc1/C=N\NC(=S)N/N=C/c1cc(Cl)ccc1O | 27.1%
17 | COC12C=C/C(=C(/C(=O)OCc3ccncn3)C(=O)CCCCCCCCC3(OC)C=C/C(=C(/C(=O)OCc4ccncn4)C(=O)CCCCCCCC1)O3)O2 | -22.1% (active)
18 | COc1ccc2c(c1)N(CCO)C1=C(C(=O)OC1)C2c1cccc(F)c1 (centres undefined) | -1.78% (active)
19 | CC(=O)Oc1ccc(/C(=C(\C)c2ccc(Cl)cc2)c2ccc(OCCN3CCCCC3)cc2)cc1 | -35.1% (active)
20 | O=C(N(c1ccccc1)c1ccccc1)n1cc(I)c2nc(Cl)nc(Cl)c21 | 57.4%

Row | SMILES | growth
21 | N#Cc1nc(-c2ccccc2)oc1S(=O)(=O)N1CCN(c2ccccc2)CC1 | 81.1%
22 | Cc1ccc(NC(=O)c2sc3nc(C)c(Br)c(C)c3c2N)cc1 | 79%
23 | O=C(CN1C(=O)S/C(=C\C(Cl)=C\c2ccccc2)C1=O)NCCc1ccc(O)cc1 | -26.7% (active)
24 | O=C(/C=C/c1cn(-c2ccccc2)nc1-c1ccc(Cl)cc1)c1ccc(F)cc1 | 79.3%
25 | CCOC(=O)c1c(NC(=O)c2cccc(C(F)(F)F)c2)sc2c(CN(C)C)c(O)ccc12 | -57.8% (active)
26 | N#Cc1c(-c2ccccc2)cc(-c2ccc(Nc3nc(Nc4ccc(Cl)cc4)nc(Nc4ccc(Cl)cc4)n3)cc2)nc1N | 2% (active)
27 | O=C(/C=C/c1cccs1)Nc1ncc(Cc2ccccc2F)s1 | -3.15% (active)
28 | O=S(=O)(Nc1cc(Cl)ccc1Cl)c1ccc(-c2cnc(C3CC3)o2)cc1 | 29.1%
29 | CCOC(=O)c1ccc2c(c1)nc(-c1ccccc1)n2C1CCCCC1 | 88.3%
30 | CC(=O)N1N=C(c2ccc(C(F)(F)F)c(F)c2)CC1c1[nH]c(C)c(C(=O)NCC(F)(F)F)c1C (centres undefined) | 78.8%
31 | O=C(CN1C(=O)S/C(=C\c2ccccc2)C1=O)Nc1ncc(Cc2ccccc2Cl)s1 | 102%
32 | COc1cc(OCc2cccc(Br)c2C)cc(OC)c1C=O | 90.9%
33 | COc1cc(NS(=O)(=O)c2ccc(-c3cnc(C4CC4)o3)cc2)ccc1F | 19%
34 | COC1=CC(c2ccc[nH]2)=N/C1=C\c1[nH]c(C)c(CC(=O)OCc2ccccc2)c1CCC(=O)OCc1ccccc1 | -78.2% (active)
35 | Clc1cccc(Nc2ncnc3ccc(-c4cnc5[nH]ccc5c4)cc23)c1 | 88.7%
36 | COc1cc2ncnc(Nc3ccc(F)c(Cl)c3)c2cc1OCC(=O)N1CCN(c2ccccc2)CC1 | 99.4%
37 | O=C1Nc2ccccc2/C1=C/c1nc2ccccc2c(=O)[nH]1 | 82.2%
38 | CNc1nnc2n(-c3ccccc3)c(=O)c3cnn(-c4ccccc4)c3n12 | 79.1%
39 | C=C1C(=O)O[C@H]2[C@H]1CC/C(COC(=O)c1cc3ccccc3s1)=C\CC[C@@]1(C)O[C@@H]21 | -81.1% (active)
